Laboratory results taken from PubChem BioAssay AID2314 (National Center for Advancing Translational Sciences (NCATS), 2010).
About 37,000 (12%) of roughly 300,000 compounds were called active. This excerpt belongs to a sample that is enriched for actives. Unmarked numbers belong to inactive results. Cut-off read from the data, not from the text of the source: active = max response mostly above about 13% (no sharp cut-off); inactive = mostly below about 14%.

Experiment: Cycloheximide Counterscreen for Small Molecule Inhibitors of Shiga Toxin; note: read at 38.3 µM for the half of the compounds with a filed dose; 0% is about no effect
Conditions: cell reporter, cycloheximide protein synthesis inhibition counterscreen; stronger effect = higher value

| SMILES | max response |
| --- | --- |
| O=C1c2ccccc2C(Nc2ccc3c(c2)OCCO3)N1Cc1ccco1 (centres undefined) | 86.7% (active) |
| CC(C)[C@@H](NC(=O)OC(C)(C)C)C(=O)NCC1CCC(C(=O)N[C@@H](Cc2ccccc2)C(=O)O)CC1 (some centres undefined) | -1.77% |
| CC(=O)N1c2ccc(S(=O)(=O)N3CCCC(C(=O)Nc4cccc(Cl)c4)C3)cc2CC1C (centres undefined) | -3.38% |
| CC(=O)N1c2ccc(S(=O)(=O)N3CCC(C(=O)N4CCN(c5ccccc5)CC4)CC3)cc2CC1C (centres undefined) | -2.01% |
| CCOC(=O)c1ccc(NC(=O)c2ccc(NC(=O)C3CCCO3)cc2)cc1 (centres undefined) | 13.9% |
| CC(=O)Nc1ccc(/C=C/C(=O)c2ccccc2)cc1 | 30.5% (active) |
| COCCN1C(=O)N(c2ccc(Cl)cc2)C(=O)C1CC(=O)Nc1cc(OC)cc(OC)c1 (centres undefined) | -0.589% |
| O=C1N=C(N2CCOCC2)CS1 | 11.5% |
| Cn1c(N)c(C(=O)COC(=O)/C=C/c2ccc(OC(F)F)cc2)c(=O)n(C)c1=O | 9.63% |
| Cn1c(=O)c(Sc2ccc(Cl)cc2)c(O)c2ccccc21 | -5.19% |
| C/C(=N\OCC(=O)Nc1ccc(Br)cc1)c1cccs1 | 7.82% |
| Cc1nn(Cc2ccc(Cl)c(Cl)c2)c(C)c1NC(=O)c1cc(C2CC2)on1 | -1.12% |
| CN(C)/C(CN1CCCCC1)=C1\N=C(c2ccccc2)OC1=O | -3.11% |
| Clc1ccc(C2[C@H]3CN(CC4CCCCC4)[C@H](c4ccccc4)C34CC2(c2cccnc2)C4)cn1 (some centres undefined) | -6.35% |
| O=C(COc1ccc(-n2cnnn2)cc1)Nc1ccccc1Cl | 9.71% |
| O=C(Nc1ccc(S(=O)(=O)Nc2ncccn2)cc1)C12CC3CC(CC(C3)C1)C2 | 1.99% |
| CN(Cc1ccccn1)Cc1nc(-c2ccc(Cl)cc2)no1 | 20% (active) |
| Cc1cc(Oc2ccccc2)nc(N2CCOCC2)n1 | 11.6% |
| CCc1ccccc1NC(=O)c1ccc2c(c1)CCN2S(C)(=O)=O | -1.1% |
| COc1cc(NC(=O)c2ccc3c(c2)OCO3)ccc1NC(=O)c1cccs1 | 17.8% (active) |
| CC(C)(C)OC(=O)N/N=C/c1ccc(C(=O)O)cc1 | 29.1% (active) |
| O=C(Nc1ccc(-c2cscn2)cc1)C1CCCN(Cc2ccc(CO)o2)C1 (centres undefined) | 10.2% |

| SMILES | max response |
| --- | --- |
| Nc1cccc(-c2cc(-c3ccccc3)nc(-c3cccc(N)c3)n2)c1 | -5.19% |
| Cc1nc(N2CCOCC2)c2c(C)c(C(=O)Nc3ccc(C(F)(F)F)cc3)sc2n1 | -1.52% |
| Cc1nc(N=C(N)N)nc2c(C)cccc12 | 3.71% |
| COc1cc(C(=O)N2CCN(C3CCC(C)CC3)CC2)cc(OC)c1OC (centres undefined) | -0.901% |
| Cn1c(Cc2cccc3ccccc23)nnc1SCC(=O)N1CCN(c2cccc(Cl)c2)CC1 | -3.1% |
| COc1cc(/C=N/NC(=O)CCc2n[nH]c(=O)[nH]c2=O)ccc1O | -0.284% |
| COc1ccc(N(CC(=O)NC2CCCCC2)C(=O)CNC(=O)c2ccco2)c(OC)c1 | 1.11% |
| Cc1ccc(C(=O)Nc2ccc(C)c(S(=O)(=O)N(C)C)c2)s1 | 73.5% (active) |
| CCOC(=O)c1sc(=NC(=O)/C=C/c2cccs2)n(C)c1C | 45% (active) |
| CCc1cc(CNC(=O)CC2C(=O)NCCN2Cc2ccccc2C(F)(F)F)on1 (centres undefined) | -1.48% |
| COc1cc(C(=S)N2CCOCC2)cc(OC)c1OC(=O)c1cc([N+](=O)[O-])c(C)c([N+](=O)[O-])c1 | -3.02% |
| COc1cc(NC(=O)CSc2ccc(-c3cccnc3)nn2)cc(OC)c1 | -2.34% |
| CCC(C)(C)c1ccc(OCC(=O)N(C)C)c(C(C)(C)CC)c1 | -3.16% |
| O=C(N/N=C/c1cccnc1)c1cc2ccccc2cc1O | 35.6% (active) |
| Cc1nc2sccn2c(=O)c1S(=O)(=O)NCCc1ccccc1 | -3.53% |
| CCCCN1C(=O)/C(=C2/Sc3ccc(Cl)cc3N2CC)SC1=S | -0.782% |
| Cc1cccc(OCC(=O)NC2CC(C)(C)NC(C)(C)C2)c1 | -1.93% |
| O=C(CCc1ccccc1)NCCc1cccs1 | 36.1% (active) |
| CCC(=O)c1cc2c(cc1NC(=O)c1cccs1)OCCO2 | -4.08% |
| COCCN(C(=O)C(C)C)c1nnc(-c2ccc(C(C)(C)C)cc2)s1 | 13.2% |
| CCc1ccc(NC(=O)COC(=O)c2cccs2)cc1 | 51.3% (active) |
| CC(=O)Nc1ccc(S(=O)(=O)N2CCC(C(=O)N[C@@H](Cc3ccccc3)C(=O)O)CC2)cc1 | 10.8% |

| SMILES | max response |
| --- | --- |
| O=C(Nc1ccc(N2CCOCC2)nc1)c1c(F)cccc1F | 47.6% (active) |
| Cc1ccc(C(=O)OC2CCCN(C)C2)cc1 (centres undefined) | 6.14% |
| Cc1nn(-c2ccccc2)c(C)c1/C=N/NC(=O)CSc1nc2ccccc2c(=O)n1-c1ccccc1 | -2.06% |
| COCc1c(C(=O)N/N=C\c2cccnc2)nnn1-c1nonc1N | -4.36% |
| COc1ccc(OC)c(NC(=O)CN(C)CCOc2ccc(Br)cc2)c1 | -3.46% |
| O=C(Nc1ccc(F)cc1F)N1CCCN(CCOc2ccccc2)CC1 | -1.88% |
| CC(=O)Oc1cccc(C(=O)Nc2ccccc2NC(=O)c2cccc(OC(C)=O)c2)c1 | 4.65% |
| COc1cc(CC(=O)Nc2nc(-c3ccc(F)c(F)c3)cs2)cc(OC)c1OC | -5.65% |
| CC(C)(C)OC(=O)N/N=C/c1cn(-c2ccccc2)nc1-c1cccnc1 | 17% |
| COc1ccc(NC(=O)CSc2nc(SC)ns2)c(OC)c1 | 42.1% (active) |
| COc1cc(NC(=O)COc2ccccc2Cl)ccc1NC(=O)C(C)C | 0.487% |
| Cc1ccn2cc(-c3nonc3C)cc2c1 | 11.7% (active) |
| COc1ccc2nc(SCc3ccccc3)nc(C)c2c1 | 55.9% (active) |
| CN(C)c1nnnn1-c1ccc(Cl)cc1 | -4.44% |
| COc1ccc(/C=N/Nc2nc3ccccc3c(=O)[nH]2)cc1 | 43.2% (active) |
| N/C(Cc1ccc([N+](=O)[O-])cc1)=N\OC(=O)COc1ccc2ccccc2c1 | -3.82% |
| O=C(c1ccc(Cl)c(Cl)c1)N1CCCC1 | -2.63% |
| Cc1cccc(-c2nc3ccc(C(=O)NCCN4CCN(C)CC4)cc3nc2-c2cccc(C)c2)c1 | -13.3% |
| Cc1ccc(S(=O)(=O)N2CCN(C(=O)COC(=O)c3c(C)noc3C)CC2)c(C)c1 | -2.98% |
| COC(=O)c1ccc(C(=O)OC)c(NC(=S)N2CCN(c3ccc(F)cc3)CC2)c1 | -7.21% |
